# From PubChem BioAssay (EPA / NIEHS)
# Activity calls are given as the source filed them. Rule for the calls: active = hit-call score of the fitted dose curve at least 0.9, where 1 is the maximum; inactive = score below 0.9.
# Experiments:
# [1] = APR_HepG2_CellCycleArrest_1hr: Apredica 1-hour HepG2 Assay for Cell Cycle Arrest (AID 2282666); settings: high-content imaging, actives raise or lower the signal
# Method in brief: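 HepG2 cells exposed for 1 h to 0.39–200 uM compound (0.5% DMSO). Fixed, Hoechst-stained nuclei imaged by ArrayScan; DNA content quantified by Cell Cycle analysis; bidirectional fit against DMSO.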
# [2] = APR_HepG2_CellLoss_1hr: Apredica 1-hour HepG2 Assay for Cell Loss (AID 2282668); settings: high-content imaging;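 note: curves fitted both ways against DMSO so gain or loss of cells counts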
# Method in brief: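 HepG2 cells were treated for 1 h with compound at 0.39–200 uM, in duplicate, in 0.5% DMSO. After formaldehyde fixation, Hoechst 33342-stained nuclei were imaged on an ArrayScan to count cells. Data were fitted bidirectionally versus DMSO.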
# [3] = APR_HepG2_MicrotubuleCSK_1hr: Apredica 1-hour HepG2 Assay for Microtubule CSK Stabilty (AID 2282669); settings: HepG2 microtubule cytoskeleton imaging, actives raise or lower the signal
# Method in brief: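 HepG2 cells exposed 1 h to 0.39–200 uM compound (0.5% DMSO, duplicates), then formaldehyde-fixed, permeabilized and immunostained for alpha-tubulin with Hoechst nuclei. Imaged by ArrayScan high-content analysis; bidirectional fit versus DMSO.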
# [4] = APR_HepG2_NuclearSize_1hr: Apredica 1-hour HepG2 Assay for Nuclear Size (AID 2282670); settings: high-content imaging, actives raise or lower the signal
# Method in brief: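 HepG2 cells dosed 1 hr with 0.39–200 uM compound (0.5% DMSO), formaldehyde-fixed, Hoechst 33342-stained and imaged at 20x; nuclear diameter from nuclear stain, fitted bidirectionally against DMSO.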
# [5] = APR_HepG2_MitoMass_1hr: Apredica 1-hour HepG2 Assay for Mitochondrial Mass (AID 2282674); settings: high-content imaging, actives raise or lower the signal
# Method in brief: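 HepG2 cells dosed 1 hr with 0.39-200 uM compound (0.5% DMSO), duplicate wells. Mitochondria stained with 250 nM MitoTracker Red CMXRos for 30 min before formaldehyde fixation, imaged at 20x by ArrayScan; bidirectional fit versus DMSO.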
# [6] = APR_HepG2_MitoMembPot_1hr: Apredica 1-hour HepG2 Assay for Mitochondrial Membrane Potential (AID 2282675); settings: imaging, actives raise or lower the signal
# Method in brief: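 HepG2 cells dosed 1 hour with 0.39–200 uM compound in duplicate, 0.5% DMSO final. MitoTracker Red CMXRos (250 nM, 30 min) loaded before formaldehyde fixation; fluorescence quantified by high-content imaging, bidirectional fitting versus DMSO.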
# [7] = APR_HepG2_CellCycleArrest_24hr: Apredica 24-hour HepG2 Assay for Cell Cycle Arrest (AID 2282905); settings: imaging, actives raise or lower the signal;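 note: cell cycle arrest scored as ratio of 2N to 4N nuclear DNA content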
# Method in brief: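 HepG2 cells were exposed to compounds at 0.39–200 uM (ten concentrations, duplicate) in 0.5% v/v DMSO for 24 hr. After formaldehyde fixation and Triton permeabilization, Hoechst 33342-stained nuclei were imaged at 20x; DNA content was quantified, with bidirectional fitting against DMSO.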
# [8] = APR_HepG2_StressKinase_1hr: Apredica 1-hour HepG2 Assay for Stress Kinase (AID 2282906); settings: HepG2 stress kinase (phospho-c-Jun) imaging, actives raise or lower the signal
# Method in brief: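 HepG2 cells dosed 0.39-200 uM (0.5% DMSO) for 1 h, then formaldehyde-fixed. Stress kinase read by phospho-c-Jun immunofluorescence using high-content imaging; bidirectional fit vs DMSO.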
# [9] = APR_HepG2_NuclearSize_24hr: Apredica 24-hour HepG2 Assay for Nuclear Size (AID 2282907); settings: high-content imaging, actives raise or lower the signal
# Method in brief: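 HepG2 human liver cells were exposed for 24 hr to compounds at 0.39–200 uM (ten concentrations, duplicate) in 0.5% v/v DMSO. They were then formaldehyde-fixed, Triton-permeabilized and Hoechst 33342-stained, and nuclear diameter was imaged at 20x. Bidirectional fits were made against DMSO.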
# [10] = APR_HepG2_CellLoss_24hr: Apredica 24-hour HepG2 Assay for Cell Loss (AID 2282908); settings: high-content imaging;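 for AC50: fit in both directions so a hit may be cell loss or gain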
# Method in brief: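 Compounds were tested at 0.39–200 uM in duplicate with 0.5% v/v DMSO final. Cells were then fixed in 3.7% formaldehyde, Hoechst 33342 nuclei were imaged at 20x by HCS, and cell number was fitted bidirectionally against DMSO.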
# [11] = APR_HepG2_MitoticArrest_24hr: Apredica 24-hour HepG2 Assay for Mitotic Arrest (AID 2282910); settings: high-content imaging, actives raise or lower the signal
# Method in brief: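 HepG2 human liver cells were exposed to compounds at 0.39–200 uM (10 concentrations, duplicate) in 0.5% v/v DMSO for 24 hr, then fixed and immunostained for phospho-histone H3 with Hoechst 33342. Mitotic arrest came from HCS fluorescent imaging, fitted bidirectionally against DMSO.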
# [12] = APR_HepG2_MitoMembPot_24hr: Apredica 24-hour HepG2 Assay for Mitochondrial Membrane Potential (AID 2282911); settings: imaging, actives raise or lower the signal
# Method in brief: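 Mitochondrial dye uptake (MitoTracker Red CMXRos, 250 nM, 30 min pre-fixation) in HepG2 after 24 hr compound exposure, 0.39–200 uM; ArrayScan images at 20x, activity fitted in both directions relative to DMSO.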
# [13] = APR_HepG2_MitoMass_24hr: Apredica 24-hour HepG2 Assay for Mitochondrial Mass (AID 2282912); settings: high-content imaging, actives raise or lower the signal
# Method in brief: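 Human HepG2 liver cells were exposed for 24 hr to compounds at 0.39–200 uM (duplicates, 0.5% v/v DMSO final). They were stained live with 250 nM MitoTracker Red CMXRos for 30 min, fixed in 3.7% formaldehyde, and imaged by HCS fluorescence; signals were fitted bidirectionally against DMSO.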
# [14] = APR_HepG2_p53Act_24hr: Apredica 24-hour HepG2 Assay for p53 Activation (AID 2282913); settings: high-content imaging, actives raise or lower the signal;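 note: p53 protein immunofluorescence averaged per cell in HepG2 with Hoechst nuclei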
# Method in brief: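 Following 24 hr dosing of HepG2 at 0.39–200 uM, the cells undergo formaldehyde fixation, Triton permeabilization and multiplexed antibody labeling that includes p53 (Cy5). Signal from the imaging is referenced to DMSO solvent controls.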
# [15] = APR_HepG2_CellCycleArrest_72hr: Apredica 72-hour HepG2 Assay for Cell Cycle Arrest (AID 2282914); settings: high-content imaging, actives raise or lower the signal
# Method in brief: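 Using multiplexed high-content imaging, HepG2 nuclei stained with Hoechst 33342 (2 ug/mL) were analysed for DNA content after fixation and permeabilization. Treatment lasted 72 hr across 0.39–200 uM in duplicate with final DMSO 0.5% v/v; DMSO served as negative control.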
# [16] = APR_HepG2_CellLoss_72hr: Apredica 72-hour HepG2 Assay for Cell Loss (AID 2282915); settings: high-content imaging
# Method in brief: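 HepG2 cells were exposed for 72 hr to compounds at 0.39–200 uM (ten concentrations, duplicate) in 0.5% v/v final DMSO. Nuclei were stained with Hoechst 33342 after 3.7% formaldehyde fixation, imaged at 20x, and counted; fits bidirectional versus DMSO.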
# [17] = APR_HepG2_MitoticArrest_1hr: Apredica 1-hour HepG2 Assay for Mitotic Arrest (AID 2282672); settings: high-content imaging, actives raise or lower the signal
# Method in brief: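 HepG2 cells exposed 1 hr to compounds at 0.39–200 uM (0.5% v/v DMSO final), then fixed in 3.7% formaldehyde and immunostained for phospho-histone H3 with Hoechst 33342. Mitotic arrest scored by automated fluorescence imaging, fitted bidirectionally versus DMSO.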
# [18] = APR_HepG2_P-H2AX_1hr: Apredica 1-hour HepG2 Assay for H2AX Phosphorylation (AID 2282673); settings: high-content imaging, actives raise or lower the signal
# Method in brief: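 HepG2 dosed 1 hr at 0.39-200 uM (0.5% DMSO final), duplicate. Fixed in 3.7% formaldehyde, Triton permeabilized, immunostained for phospho-histone H2A.x (1:200) with Hoechst 33342; ArrayScan 20x imaging, bidirectional fit vs DMSO.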
# [19] = APR_HepG2_MicrotubuleCSK_24hr: Apredica 24-hour HepG2 Assay for Microtubule CSK Stabilty (AID 2282909); settings: HepG2 microtubule cytoskeleton imaging, actives raise or lower the signal
# Method in brief: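 HepG2 cells exposed 24 h to compounds at 0.39–200 uM (duplicate, 0.5% v/v DMSO final), then fixed, permeabilized and immunostained for alpha-tubulin with Hoechst 33342. Cytoskeleton imaged at 20x; bidirectional fit versus DMSO baseline.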
# [20] = APR_HepG2_p53Act_1hr: Apredica 1-hour HepG2 Assay for p53 Activation (AID 2282671); settings: high-content imaging, actives raise or lower the signal
# Method in brief: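 HepG2 cells treated 1 h with compound at 0.39–200 uM (10 concentrations, duplicate) in 0.5% DMSO. Formaldehyde-fixed, permeabilised cells immunostained for p53 with Hoechst 33342; high-content imaging, bidirectional fit versus DMSO.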
compound,measurement,setting,value
CCNc1nc(Cl)nc(NC(C)(C)C#N)n1,outcome,[1],inactive
same,outcome,[2],inactive
same,outcome,[3],inactive
same,outcome,[4],inactive
same,outcome,[5],inactive
same,outcome,[6],inactive
same,outcome,[7],inactive
same,outcome,[8],inactive
same,outcome,[9],inactive
same,outcome,[10],inactive
same,outcome,[11],inactive
same,outcome,[12],inactive
same,outcome,[13],inactive
same,outcome,[14],inactive
same,outcome,[15],inactive
same,outcome,[16],inactive
C=C(C)[C@H]1Cc2c(ccc3c2O[C@@H]2COc4cc(OC)c(OC)cc4[C@@H]2C3=O)O1,outcome,[1],inactive
same,outcome,[2],inactive
same,AC50,[3],4.74 µM (active)
same,outcome,[4],inactive
same,outcome,[17],inactive
same,outcome,[18],inactive
same,outcome,[5],inactive
same,outcome,[6],inactive
same,AC50,[7],0.0391 µM (active)
same,outcome,[8],inactive
same,outcome,[9],inactive
same,AC50,[10],15.7 µM (active)
same,outcome,[19],inactive
same,outcome,[11],inactive
same,outcome,[13],inactive
same,AC50,[15],0.283 µM (active)
same,AC50,[16],12.8 µM (active)
S=C1NCCN1,outcome,[1],inactive
same,outcome,[2],inactive
same,outcome,[3],inactive
same,outcome,[4],inactive
same,outcome,[5],inactive
same,outcome,[7],inactive
same,outcome,[8],inactive
same,outcome,[9],inactive
same,outcome,[10],inactive
same,outcome,[19],inactive
same,outcome,[11],inactive
same,outcome,[13],inactive
same,outcome,[14],inactive
same,outcome,[15],inactive
same,outcome,[16],inactive
CON=C(C(=O)OC)c1ccccc1CON=C(C)c1cccc(C(F)(F)F)c1,outcome,[1],inactive
same,outcome,[2],inactive
same,outcome,[3],inactive
same,outcome,[4],inactive
same,outcome,[20],inactive
same,outcome,[5],inactive
same,outcome,[7],inactive
same,outcome,[8],inactive
same,outcome,[9],inactive
same,outcome,[10],inactive
same,outcome,[11],inactive
same,AC50,[12],1.07 µM (active)
same,outcome,[13],inactive
same,outcome,[14],inactive
same,outcome,[15],inactive
same,AC50,[16],3.36 µM (active)
Cc1nn(-c2cc(NS(C)(=O)=O)c(Cl)cc2Cl)c(=O)n1C(F)F,outcome,[2],inactive
same,outcome,[3],inactive
same,outcome,[4],inactive
same,outcome,[17],inactive
same,outcome,[5],inactive
same,outcome,[7],inactive
same,outcome,[8],inactive
same,outcome,[9],inactive
same,outcome,[10],inactive
same,outcome,[19],inactive
same,outcome,[11],inactive
same,outcome,[13],inactive
same,outcome,[14],inactive
same,outcome,[15],inactive
same,outcome,[16],inactive
CCc1cccc(CC)c1N(COC)C(=O)CCl,outcome,[2],inactive
same,outcome,[3],inactive
same,outcome,[4],inactive
same,outcome,[18],inactive
same,outcome,[5],inactive
same,AC50,[7],60.9 µM (active)
same,outcome,[8],inactive
same,outcome,[9],inactive
same,AC50,[10],92.5 µM (active)
same,AC50,[11],62.4 µM (active)
same,outcome,[13],inactive
same,outcome,[15],inactive
same,AC50,[16],17.2 µM (active)
CCCSP(=O)(OCC)Oc1ccc(Br)cc1Cl (stereo not drawn),outcome,[2],inactive
same,outcome,[3],inactive
same,outcome,[4],inactive
same,outcome,[20],inactive
same,outcome,[18],inactive
same,outcome,[5],inactive
same,outcome,[6],inactive
same,outcome,[7],inactive
same,outcome,[8],inactive
same,outcome,[9],inactive
same,AC50,[10],108 µM (active)
same,outcome,[11],inactive
same,outcome,[12],inactive
same,outcome,[13],inactive
same,outcome,[14],inactive
same,outcome,[15],inactive
same,AC50,[16],114 µM (active)
CCc1cnc(C2=NC(C)(C(C)C)C(=O)N2)c(C(=O)O)c1 (stereo not drawn),outcome,[2],inactive
same,outcome,[3],inactive
same,outcome,[4],inactive
same,outcome,[17],inactive
same,outcome,[5],inactive
same,outcome,[7],inactive
same,outcome,[8],inactive
same,outcome,[9],inactive
same,outcome,[10],inactive
same,outcome,[19],inactive
same,outcome,[11],inactive
same,outcome,[13],inactive
same,outcome,[15],inactive
same,outcome,[16],inactive
